Where “and” joins values, the source holds several entries; their conditions need not be identical. Equal values may be shown once. Where a name gives a salt, the structure may show the parent alone.

In this test the test system is LASCPC-01. The test can be described thus: cell viability relative to DMSO control (fraction); higher = less growth inhibition (more viable cells). The conditions noted are these: 2 µM; 72 h. How it is done: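 High-throughput single-dose screen in the LASCPC-01 NEPC cell line in 384-well plates. Cells were treated with each compound at 2 µM for 72 h, and viability was read by CellTiter-Glo luminescence. Values are normalised to the DMSO control (compound/DMSO) from three replicates; only the 5-HT-related subset of the 7315-compound library is given.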
Take `c1ccc2c(c1)CC(N1CCN(c3cccc4c3OCCO4)CC1)C2`: the cell viability turned out to be 0.835. With `OC(CN1CCN(c2cccc(Cl)c2)CC1)C(c1ccccc1)c1ccccc1` (stereo not given) the figure was 0.778; with `COc1cccc([C@H](O)C2CCN(CCc3ccc(F)cc3)CC2)c1OC` [Volinanserin], 1.06; with `CCC(=O)c1c(O)cc(O)cc1O` [Flopropione], 0.95. The same measure for `CCOc1cc(N)c(Cl)cc1C(=O)NCC1CN(Cc2ccc(F)cc2)CCO1` (stereo not given) [Mosapride Citrate]: 0.912; for `O=C1[C@@H]2[C@H]3CC[C@H](C3)[C@@H]2C(=O)N1C[C@@H]1CCCC[C@H]1CN1CCN(c2nsc3ccccc23)CC1` [Lurasidone hydrochloride]: 0.876; for `O=C(O[C@@H]1C[C@@H]2C[C@H]3C[C@H](C1)N2CC3=O)c1c[nH]c2ccccc12` [Dolasetron mesylate hydrate]: 1.07. With `Cc1nc2n(c(=O)c1CCN1CCC(c3noc4cc(F)ccc34)CC1)CCCC2` [Risperidone] the figure was 0.99. As to `CN(C)CC(c1ccc(O)cc1)C1(O)CCCCC1` (stereo not given) [Desvenlafaxine], the cell viability stood at 1. With `O=c1c(-c2ccc(O)cc2)coc2c([C@@H]3O[C@H](CO)[C@@H](O)[C@H](O)[C@H]3O)c(O)ccc12` [Puerarin] the figure was 0.989; with `CN(C)CCCN1c2ccccc2CCc2ccc(Cl)cc21` [Clomipramine hydrochloride], 0.987. The same measure for `CN(C)CCC=C1c2ccccc2C=Cc2ccccc21` [Cyclobenzaprine hydrochloride]: 0.947; for `O=C(c1ccc(F)cc1)C1CCN(CCn2c(=O)[nH]c3ccccc3c2=O)CC1` [Ketanserin tartrate]: 0.737; for `CCCCN1CCC(CNC(=O)c2c3n(c4ccccc24)CCCO3)CC1` [Piboserod]: 1.21. `CCCCCNC(=N)N/N=C/c1c[nH]c2ccc(OC)cc12` [Tegaserod maleate] came in with a cell viability of 0.531. With `COc1ccc2cccc(CCNC(C)=O)c2c1` [Agomelatine] the figure was 1.07; with `Cc1cc2c(cc1Cl)N(C(=O)Nc1ccc(Oc3cccnc3C)nc1)CC2`, 0.0538; with `CCN(CC)CCOC(=O)C(Cc1cccc2ccccc12)CC1CCCO1` (stereo not given) [Nafronyl oxalate], 1.07. The molecule `CNCC[C@@H](Oc1ccccc1C)c1ccccc1` [Atomoxetine HCl] came in with a cell viability of 1.02. With `N[C@@H](Cc1c[nH]c2ccccc12)C(=O)O` [L-Tryptophan] the figure was 0.904. The same measure for `COc1ccc(NC(=O)Nc2ccc(F)cc2F)cc1-c1c(Br)cnn1C` [Nelotanserin]: 1.09. The same measure for `CN(C)CCc1c[nH]c2ccc(CS(=O)(=O)N3CCCC3)cc12` [Almotriptan Malate]: 0.818; for `COc1cc(N)c(Cl)cc1C(=O)OCCN1CCCCC1`: 0.718. Consider `Cc1nc2ccccn2c(=O)c1CCN1CCC(C(=O)c2ccc(F)cc2)CC1` [Pirenperone], for which the cell viability came out at 0.645. As for `O=C1CCc2ccc(OCCCCN3CCN(c4cccc(Cl)c4Cl)CC3)cc2N1` [Aripiprazole], the cell viability amounted to 1.05. With `COc1ccc2cc(Br)ccc2c1` [2-Bromo-6-methoxynaphthalene] the figure was 0.899. On to `O=c1n(CCCN2CCN(c3cccc(Cl)c3)CC2)nc2ccccn12` [Trazodone hydrochloride], for which the cell viability is 1.04. In turn, `COc1ccccc1N1CCN(CCCNc2cc(=O)n(C)c(=O)n2C)CC1` [Urapidil HCl] came in with a cell viability of 0.425. With `CN(C)CC(c1ccc(O)cc1)C1(O)CCCCC1` (stereo not given) [Desvenlafaxine Succinate] the figure was 0.883; with `O=c1[nH]c2ccccc2n1CCN1CCN(c2cccc(C(F)(F)F)c2)CC1` [Flibanserin], 1.02; with `NCCc1c[nH]cn1` [Histamine], 1.07. As to `CC(C)(C)c1ccc(CN2CCN(C(c3ccccc3)c3ccc(Cl)cc3)CC2)cc1` (stereo not given) [Buclizine HCl], the cell viability was 0.896. On to `NC(N)=NC(N)=Nc1cccc(Cl)c1` [1-(m-Chlorophenyl)-biguanide hydrochloride], for which the cell viability came to 1.03.

`CC1CCN(CC[C@H]2CCCN2S(=O)(=O)c2cccc(O)c2)CC1`: the cell viability was 0.707 and 0.855.

In turn, `CN1CCN(c2cc3c(nn2)Oc2ccccc2N3C)CC1` [Azaphen] showed a cell viability of 0.951. Take `O=C1[C@H]2CCCC[C@H]2C(=O)N1CCCCN1CCN(c2nsc3ccccc23)CC1` [Perospirone]: the cell viability came out at 0.997. With `CN1CC2c3ccccc3Oc3ccc(Cl)cc3C2C1` (stereo not given) [Asenapine] the figure was 0.974; with `O=C1CC2(CCCC2)CC(=O)N1CCCCN1CCN(c2ncccn2)CC1` [Buspirone hydrochloride], 1.08.

On to `CC(=O)c1ccc2c(c1)N(CCCN1CCC(CCO)CC1)c1ccccc1S2` [Piperacetazine], for which the cell viability stood at 0.764.

Take `Cc1nccn1CC1CCc2c(c3ccccc3n2C)C1=O` (stereo not given) [Ondansetron HCl]: the cell viability was determined as 1.03.

These data come from the supplement of paper PMC10042075.
